IMPase Li inh: cell-permeable IMPase inhibitors with lithium potentiation | 0.35% of 210,000 active | Potency, µM (titrated, usually from 59.4 µM), for the others: top-dose activity, negative = IMPase inhibition, hits mostly inhibitors | CHO-M1 cells, IP1 TR-FRET (IP-One), carbachol + lithium;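 also: IP1 builds up when IMPase is blocked and the TR-FRET signal falls; potency is read from the fitted curve at half-maximal effect; plate controls were basal vehicle for no effect and high inhibitor control for full effect; nearly all actives have a fitted effect of over 50% in size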
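CHO cells stably expressing M1 receptor (2000/well, cultured 16–30 h) treated 30 min at 37C with compound plus low lithium. Cytosolic IP1 by TR-FRET (665/620 ratio and 620 channel) after 10 min lysis; AC50 by Hill fit.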
12-hLO inh: blocks human 12-lipoxygenase activity. P18054. purified 12-hLO, xylenol orange hydroperoxide absorbance. Potency, µM (highest dose often 57.1 µM), without a hit: top-dose activity change, negative = inhibition, most hits filed as inhibitors. 0.12% of 150,000 active; also: potency is read from the fitted curve at half-maximal effect; nearly all actives have a fitted effect of over 55% in size
Target sequence (P18054 whole entry, looked up): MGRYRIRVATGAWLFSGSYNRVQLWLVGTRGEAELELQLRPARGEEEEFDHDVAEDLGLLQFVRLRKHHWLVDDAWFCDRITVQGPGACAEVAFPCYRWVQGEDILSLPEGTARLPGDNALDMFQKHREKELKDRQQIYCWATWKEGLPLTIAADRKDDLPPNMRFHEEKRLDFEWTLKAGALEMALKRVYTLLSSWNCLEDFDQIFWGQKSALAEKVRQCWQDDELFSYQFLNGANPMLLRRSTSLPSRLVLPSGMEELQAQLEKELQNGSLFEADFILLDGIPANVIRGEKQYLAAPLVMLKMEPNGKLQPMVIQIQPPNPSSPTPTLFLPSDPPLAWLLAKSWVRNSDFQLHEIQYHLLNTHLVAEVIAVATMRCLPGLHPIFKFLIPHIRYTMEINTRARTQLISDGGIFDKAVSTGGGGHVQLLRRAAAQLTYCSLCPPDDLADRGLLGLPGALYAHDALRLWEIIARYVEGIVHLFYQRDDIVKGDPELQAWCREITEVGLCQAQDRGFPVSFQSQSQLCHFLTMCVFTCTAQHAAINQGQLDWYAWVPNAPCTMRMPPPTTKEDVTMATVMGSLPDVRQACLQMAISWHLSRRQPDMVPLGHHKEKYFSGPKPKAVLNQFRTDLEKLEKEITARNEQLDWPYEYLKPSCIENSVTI
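Purified human 12hLO (150 nM), preincubated 15 min with compound, then 40 uM arachidonic acid for 30 min, room temperature, Hepes pH 7.0 with 0.01% Triton X-100. Hydroperoxide detected by ferrous iron/xylenol orange; 573/405 nm absorbance ratio gives reaction progress.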
IMPase cell inh: cell-permeable inhibitors of inositol monophosphatase (IMPase); P97697; CHO-M1 cells, IP1 accumulation, HTRF TR-FRET ratio; inhibition (IP1 accumulation), % at 46.1 µM; 120,000 tested, under 10 active; active = well fitted curve in the direction sought with a large enough effect in the signal ratio, not every such curve was filed as active; inconclusive = small, poorly fitted or top-dose-only effect, or a change in a side signal; inactive = no such curve, though single readings can be large or run the other way; the % refers to the signal ratio;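 also: cells stimulated with carbachol in lithium chloride buffer; plate controls were DMSO basal wells for no effect and reference inhibitor wells for full effect; higher means more IMPase inhibition seen as more IP1 and lower FRET ratio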
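Seeded CHO-M1 cells were dosed with compound at up to 46 uM, stimulated with carbachol for 30 min, then lysed in IP-One detection reagents. Higher IP1 lowers the TR-FRET signal.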
ALDH1A1 inh: ALDH1A1 (human) enzyme inhibition | 7.3% of 220,000 active | Purified ALDH1A1, NADH fluorescence, propionaldehyde substrate | AID 1030 | Potency, µM (series often up to 75.3 µM), for inactives: at the top dose activity, negative = inhibition, usual class: inhibitors | P00352; active = well fitted inhibition curve with a large enough effect, not every such curve was filed as active; inconclusive = small, poorly fitted or top-dose-only effect, or another doubt; inactive = no such curve, though single readings can be large or run the other way;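 also: potency is read from the fitted curve at half-maximal effect; plate controls were no enzyme wells and a reference inhibitor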
PNC inhibitor: inhibitors of perinucleolar compartment assembly | PC3M PTB-GFP, PNC prevalence imaging, 16 h; active compounds read low | activity change (PNC), negative = inhibition, % at 10 µM | 3.1% of 140,000 active;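 active = readout at or below -70, meaning at least 70% loss of cells showing the perinucleolar compartment, a nuclear body marking cancer cells; inconclusive = readout between -30 and a set limit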;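 also: plate controls were DMSO wells for no effect and camptothecin positive control wells for full effect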
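Read-out is percentage of cells bearing a perinucleolar compartment, from automated 20x imaging of fixed, Hoechst-stained PC3M PTB-GFP cells. Cells were seeded 4 h, then exposed 16 h to compound (23 nl of library stock) in duplicate plates.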
HPGD inh: HPGD (human) dehydrogenase inhibition | P15428 | purified HPGD, NADH fluorescence kinetic, PGE2 substrate | 4.3% of 150,000 active | Potency, µM, for the others: at the highest dose activity change, negative = inhibition, hits mostly inhibitors; active = well fitted inhibition curve with a large enough effect, not every such curve was filed as active; inconclusive = small, poorly fitted or top-dose-only effect, or another doubt; inactive = no such curve, though single readings can be large or run the other way; also: potency is read from the fitted curve at half-maximal effect
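20 nM HPGD preincubated 15 min at room temperature with compound in 50 mM Tris-HCl pH 8, 0.01% Tween 20. Started with 1 mM NAD+ and 30 uM prostaglandin E2; NADH fluorescence (360/450 nm) read 5 times over 30-s intervals, last minus first.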
* = called active by the depositor; ? = inconclusive; . = no result shown; [ ] = remark or other dose. Most compounds without a hit are left out; they make up all but 11% or so of the library. Unless noted, calls follow the shape of the dose curve; as a rule, active = well fitted curve in the direction sought with a large enough effect; inconclusive = small, poorly fitted or top-dose-only effect, or another doubt; inactive = no such curve, though single readings can be large; an effect the other way counts as inactive or inconclusive. Unless noted, % is scaled to controls: 0 for no effect and ±100 for the full control effect.

SMILES	IMPase Li inh	12-hLO inh	IMPase cell inh	ALDH1A1 inh	PNC inhibitor	HPGD inh
Cc1ccc(/C=C2\C(=O)NC(=O)N(Cc3ccccc3Cl)C2=O)o1	10.5%	.	.	?	.	.
CCN(CC)c1ccc(CN(C)CCc2ccc(OC)c(OC)c2)cc1	-3.8%[38.3 µM]	-0.8%	12.6	12.6µM*	18.8	6.2%
O=C1NC(=O)N(Cc2ccccc2)C(=O)/C1=C/c1cnc(-c2ccccc2)nc1	-4.3%	.	.	14.1%	.	.
Oc1ccc2c3c1O[C@H]1c4[nH]c5ccccc5c4C[C@]4(O)[C@H](C2)N(CC2CC2)CC[C@@]314	9.8%	-2.7%	-4.6	-3.8%	.	-6.8%
CCC(CO)NC(=O)C1C=C2c3cccc4[nH]cc(c34)CC2N(C)C1 (centres undefined)	4.0%	-3.0%	.	?	.	?
O=C1/C(=C/c2cc3c(cc2Cl)OCO3)N2CCC1CC2	11.5%	-3.6%	.	12.6µM*	-3.2	22.4µM*
CN1C(=O)/C(=C\c2ccc(N3CCCCCC3)cc2)C(=O)NC1=S	.	.	.	0.0708µM*	.	.
Cc1ccc(N2C(=O)NC(=O)/C(=C\C=C\c3ccco3)C2=O)cc1C	13.8%	-17.8%	.	?	34.4	10µM*
Cc1ccc(/C=C2/C(=O)NC(=O)N(CCc3ccc(F)cc3)C2=O)s1	-2.2%	-0.9%	.	?	?	7.08µM*
CCOP(=S)(OCC)Oc1ccc([N+](=O)[O-])cc1	1.1%	-1.3%	.	15.8µM*	.	-12.2%
CN(C)c1ccc(/C=C/C=C2/C(=O)NC(=O)N(c3ccccc3)C2=O)cc1	62.6%	.	.	?	.	.
COc1cc2c(cc1OC)[C@@]13CCN4CC5=CCO[C@H](CC(=O)O)[C@@H]([C@H]1N2)[C@H]5C[C@H]43	3.0%	3.9%[11.4 µM]	.	17.1%[13.5 µM]	.	-10.8%
Cc1noc(NS(=O)(=O)c2ccc(NC(=O)CCCOc3ccc(Cl)cc3Cl)cc2)c1C	8.4%	-3.3%	-2.0	3.2%	-11.3	25.1µM*
CCCN1CCc2cccc3c2[C@@H]1Cc1ccc(O)c(O)c1-3	.	?	2.8	.	.	.
C=CCN1C(=O)/C(=C/c2cc(C)n(-c3cccnc3)c2C)C(=O)NC1=S	5.0%	-12.7%	.	?	39.1	10µM*
C=CC1CC=CCC1 (centres undefined)	-14.8%	-0.1%	.	22.4µM*	.	-9.8%
NC(N)=Nc1ccc2[nH]c3c(c2c1)C[C@]1(O)[C@@H]2Cc4ccc(O)c5c4[C@]1(CCN2CC1CC1)[C@@H]3O5	26.3%	-1.9%	9.4	25.1µM*	.	-13.9%
CCC(C)N1C(=O)/C(=C\c2cnc(N(C)C)nc2)C(=O)NC1=S (centres undefined)	10.3%	.	.	-9.0%	.	.
O=C1C=CC(=O)C=C1	10.8%	-4.3%	-1.7	?	.	-23.2%
Cc1cc(/C=C2\C(=O)NC(=O)N(Cc3ccccc3Cl)C2=O)c(C)n1-c1ccc(C(=O)O)cc1	-0.5%	.	.	?	.	.
O=C(CNC(=O)c1ccc(Cl)cc1)OCC(=O)c1ccc2c(c1)OCCO2	18.2%[38.3 µM]	-7.3%	0.8	?	-12.5	-2.8%
CN(CCc1ccc(Cl)c(Cl)c1)[C@H]1CCCC[C@H]1N1CCCC1	32.3%	2.8%	16.7	25.1µM*	.	-2.7%
C[C@H](CC(C#N)(c1ccccc1)c1ccccc1)N1CCCCC1	20.8%	0.7%[11.4 µM]	.	10.7%[13.5 µM]	.	-2.2%
CCOC(=O)C1=C(N)Oc2ccccc2C12C(=O)N(CC(=O)OC)C(CC(=O)OC)=C2C(=O)OC (centres undefined)	-1.6%[38.3 µM]	1.4%	-0.5	1.26µM*	10.5	-1.8%
N=C(N)c1ccc(-c2ccc(-c3ccc(C(=N)N)cc3)o2)cc1	-3.8%	-0.9%[11.4 µM]	.	?	.	?
SMILES	IMPase Li inh	12-hLO inh	IMPase cell inh	ALDH1A1 inh	PNC inhibitor	HPGD inh
COc1cc2[nH]c(=S)n(-c3ccccc3)c(=O)c2cc1OC	?	.	.	1.58µM*	.	.
CN(N=O)c1cc(O)ccc1O	7.6%	-2.5%	8.3	20µM*	.	14.1µM*
Cc1cc(/C=C2\C(=O)NC(=O)N(Cc3ccco3)C2=O)c(C)n1-c1ccc(O)cc1	23.7%	.	.	?	.	.
O=C(O)C(Oc1nc(=S)[nH]c(=S)[nH]1)(c1ccc(Cl)cc1)c1ccc(Cl)cc1	-5.6%	4.3%[11.4 µM]	.	3.6%[13.5 µM]	.	-5.8%
C=C(C)CSc1nc2ncc(Cl)cc2[nH]1	8.6%[38.3 µM]	2.4%	0.9	5.2%	24.2	12.6µM*
CCC(C)N1C(=O)/C(=C\c2cc3c4c(c2)CCCN4CCC3)C(=O)NC1=S (centres undefined)	7.1%	-14.1%	.	0.316µM*	10.7	22.4µM*
CCCCCCCCCCCCC/C=C/[C@@H](O)[C@@H](N)COP(=O)(O)O	24.3%	-0.8%[0.00818 µM]	.	15.8%	.	-2.8%
Clc1ccc(C(c2ccc(Cl)cc2)C(Cl)Cl)cc1	19.1%	-5.0%	.	0.6%	.	-11.1%
COC1=CC(=O)O[C@@H](/C=C/c2ccccc2)C1	-18.7%	1.9%	.	12.6µM*	.	-9.5%
C#C[C@@]1(O)CC[C@@H]2[C@@H]3CCC4=CC(=O)CC[C@@]4(C)[C@H]3CC[C@]21C	-7.3%	2.2%[25.6 µM]	-4.3[20.6 µM]	-4.1%[20.9 µM]	.	-2.3%
COC(=O)[C@H]1C(=O)c2ccccc2O[C@@](C(=O)OC)(c2ccccc2)[C@@H]1c1ccccc1	.	.	.	-6.6%[13.5 µM]	.	.
O=C1NC(=O)N(c2cccc(F)c2)C(=O)/C1=C/c1ccc(N2CCOCC2)cc1	.	.	.	5.01µM*	.	.
O=C(CNC(=O)c1ccc(Br)cc1)NCC(=O)OCC(=O)c1ccc([N+](=O)[O-])cc1	-6.4%	-1.0%	.	1µM*	9.3	-8.2%
O=C1/C(=C/c2cccc([N+](=O)[O-])c2)N2CCC1CC2	1.4%	-3.9%	12.1	?	-26.1	-7.5%
[Cl-].[Cl-].[Hg+2]	27.7%	5.01µM*	.	0.141µM*	.	0.1µM*
CC(=O)c1ccc2c(c1)C1C(Cl)C(Sc3ccccc3[N+](=O)[O-])CC1C(c1ccccc1)N2 (centres undefined)	101.1%	-10.3%	?	7.94µM*	-96.5*	-25.3%
Cc1ccc(-n2c(C)cc(/C=C3/C(=O)NC(=O)N(C)C3=O)c2C)cc1	7.2%	-5.7%	.	?	-84.6*	-1.9%
CC[C@@H]1CN2CCc3cc(OC)c(OC)cc3[C@H]2C[C@@H]1C[C@H]1NCCc2cc(OC)c(OC)cc21	3.6%	4.6%[25.6 µM]	-5.5[20.6 µM]	8.3%[20.9 µM]	.	-6.0%
O=[N+]([O-])CCO	3.0%	-4.6%	.	17.8µM*	.	-11.0%
Cc1cc(N2CCCCC2)ccc1C=C1C(=O)N(C)C(=S)N(C)C1=O	1.9%	-4.2%	.	31.6µM*	5.1	14.1µM*
O=C(CCCN1CCC2(CC1)C(=O)N(Cc1cccc(F)c1)CN2c1ccccc1)c1ccc(F)cc1	20.4%	-10.8%	2.5	-4.2%	.	-8.8%
Cc1cc(/C=C2\C(=O)NC(=O)N(Cc3ccccc3)C2=O)c(C)n1-c1ccc(Cl)c(C(=O)O)c1	1.0%	-19.3%	.	?	-1.9	17.8µM*
COc1ccc(/C=C2/C(=O)NC(=O)N(Cc3ccco3)C2=O)cc1	-9.1%	.	.	3.3%	.	.
CC[C@@H](CO)NC(=O)[C@@H]1C=C2c3cccc4[nH]cc(c34)C[C@H]2N(C)C1	-3.8%	.	.	3.55µM*	.	.
N#CC(O)c1ccccc1 (centres undefined)	7.6%	0.2%	.	0.2%	.	-0.8%
